In the library only some 1.1% were active in any assay of this set; here they are far more common.
AmpC inh no detg = inhibitors of E. coli AmpC beta-lactamase without detergent | P00811 | Potency, µM (top dose mostly 57.1 µM), inactives show at the top dose activity change, negative = inhibition, most hits filed as inhibitors | 0.52% of 330,000 active | AID 485341 | AmpC nitrocefin hydrolysis, absorbance 480 nm, 0.0001% Triton;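 also: plate controls were no compound for no effect and no enzyme for full effect; nearly all actives have a fitted effect of over 20% in size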
Target sequence (P00811 whole entry, looked up): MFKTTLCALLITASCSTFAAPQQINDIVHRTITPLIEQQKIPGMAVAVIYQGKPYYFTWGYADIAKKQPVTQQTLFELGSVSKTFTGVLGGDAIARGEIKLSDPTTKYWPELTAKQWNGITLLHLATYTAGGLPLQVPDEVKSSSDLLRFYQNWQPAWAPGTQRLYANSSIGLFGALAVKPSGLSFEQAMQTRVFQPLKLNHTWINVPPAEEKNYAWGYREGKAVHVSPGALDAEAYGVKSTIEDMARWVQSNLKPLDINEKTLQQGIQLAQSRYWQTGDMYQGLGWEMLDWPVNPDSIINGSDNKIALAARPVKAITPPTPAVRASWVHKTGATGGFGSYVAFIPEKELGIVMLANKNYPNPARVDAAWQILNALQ
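20 mM phosphate pH 7.0 + 0.01% (detergent screen) or 0.0001% Triton X-100; 5.3 nM AmpC reagent; cpd preinc 15 min RT; nitrocefin (800 uM stock) to start; A480 q20 s × 4 min; Activity was normalised to no-enzyme and no-compound control wells.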
VACV mCherry inh = inhibitors of vaccinia virus infection (mCherry reporter signal); Vaccinia virus mCherry reporter infection, fluorescence; Potency, µM (top dose mostly 36.5 µM), inactives show at the highest dose activity change, negative = inhibition, actives largely listed as inhibitors; 0.63% of 310,000 active; AID 720579; calls by dose curve; tested in A549 cells; also: nearly all actives have a fitted effect of over 35% in size
VACV Venus inh = inhibitors of vaccinia virus (Venus reporter) | Vaccinia virus Venus reporter expression, fluorescence | Potency, µM (series often up to 36.5 µM), inactives show top-dose activity change, negative = inhibition, actives largely listed as inhibitors | 0.46% of 330,000 active; calls by dose curve; tested in A549 cells; also: nearly all actives have a fitted effect of over 30% in size
AmpC detergent = inhibitors of E. coli AmpC beta-lactamase with detergent | AmpC hydrolysis of nitrocefin, absorbance 480 nm, 0.01% Triton | Potency, µM (highest dose often 114 µM), for inactives: top-dose activity change, negative = inhibition, hits mostly inhibitors | 0.041% of 370,000 active;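 also: 0% = no-compound wells and -100% = no-enzyme wells; nearly all actives have a fitted effect of over 25% in size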
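AmpC (5.3 nM in the dispensed reagent) in 20 mM phosphate pH 7.0 with 0.01% (detergent screen) or 0.0001% Triton X-100 was preincubated with compounds for 15 min at room temperature. Nitrocefin was then added from an 800 uM solution, and hydrolysis was followed at 480 nm.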
* marks the source's active call; other numbers are inactive results; [ ] = remark or other dose. Unless noted, calls follow the shape of the dose curve; as a rule, active = well fitted curve in the direction sought with a large enough effect; inconclusive = small, poorly fitted or top-dose-only effect, or another doubt; inactive = no such curve, though single readings can be large; an effect the other way counts as inactive or inconclusive. Unless noted, % is scaled to controls: 0 for no effect and ±100 for the full control effect; potency is read from the fitted curve at half-maximal effect.

For NS(=O)(=O)c1cccc(NC(=O)Nc2ccc(Cl)cc2)c1 the results were AmpC inh no detg 14.1µM*, VACV mCherry inh -17.5%, VACV Venus inh -9.5% and AmpC detergent -4.5%.
Screening Cc1ccc(CN2C[C@H](Sc3ccccn3)C[C@H]2C(=O)Nc2ccc3sc(C)nc3c2)s1 returned VACV mCherry inh -7.2% and VACV Venus inh inconclusive.
Screening Cc1cnc(SCC2CCCO2)nc1C1CCCN(C(=O)c2ccc(S(N)(=O)=O)cc2)C1 (stereo not drawn) returned VACV mCherry inh -14.6% and VACV Venus inh 0.0%.
For O=C(O)c1ccc(N/N=C/c2ccc(-c3ccc(Br)cc3)o2)cc1 the results were AmpC inh no detg -21.7%, VACV mCherry inh 11.2µM*, VACV Venus inh inconclusive and AmpC detergent 6.4%.
For O=C(c1ccoc1)N1CCOc2ccc(CN3CCC(Oc4cccnc4)CC3)cc2C1 the results were VACV mCherry inh -7.4% and VACV Venus inh 11.5%.
`O=C(NCCc1ccccn1)C1CC12CCN(C(=O)c1ccccc1Cl)CC2` (stereo not drawn) gave VACV mCherry inh -1.1% and VACV Venus inh -20.1%.
Screening CCCCCCN1C[C@H](n2cc(-c3ccc(F)cc3)nn2)[C@@H](O)C[C@@H]1c1ccccc1 returned VACV mCherry inh -20.5% and VACV Venus inh -5.2%.
CCn1c(-c2ccccc2F)nc2cc(NC(C)=O)cc(C(=O)N(C)Cc3c(C)nc4ccccn34)c21 was read as VACV mCherry inh -5.6% and VACV Venus inh 0.0%.
`COc1cccc2cc(C(=O)N3CC(C)OC(C)C3)c(=O)oc12` (stereo not drawn) gave AmpC inh no detg -17.7% and AmpC detergent inconclusive.
CN(C)CC(C)(O)c1ccc2c(c1)CN(Cc1cn(C)c3ccccc13)CCO2 (stereo not drawn) was read as VACV mCherry inh -12.0% and VACV Venus inh 12.2%.
`COc1ccc(CN2CCOc3ccc(C(O)c4cccnc4)cc3C2)cc1` (stereo not drawn) gave VACV mCherry inh -16.2% and VACV Venus inh -10.4%.
For COc1cccc(C2c3[nH]c4ccccc4c3CCN2C(=O)c2ccccc2F)c1OC (stereo not drawn) the results were AmpC inh no detg 87.5% and AmpC detergent -5.7%.
`COc1ccc(C(=O)c2c(C(F)(F)F)oc3c2C(=O)c2ccccc2C3=O)cc1` gave AmpC inh no detg -2.0%, VACV Venus inh 3.98µM* and AmpC detergent 1.3%.
For Cc1ccc(-c2nc(Nc3cccc(O)c3)c3ccccc3n2)cc1 the results were AmpC inh no detg inconclusive and AmpC detergent -11.4%.
For C=C1c2cccc(O)c2C(=O)C2C(=O)[C@]3(O)C(=O)C(C(N)=O)C(=O)[C@@H](N(C)C)[C@@H]3[C@@H](O)[C@H]12 (stereo partly drawn) the results were AmpC inh no detg 8.91µM*, VACV mCherry inh -6.9% and VACV Venus inh -24.8%.
For CCCCCCCCN1[C@@H](CC(=O)O)c2ccc(/C=C/C(=O)O)cc2S1(=O)=O the results were VACV mCherry inh inactive and VACV Venus inh -10.3%.
For Oc1ccc2c(c1)oc1cc(O)ccc12 the results were AmpC inh no detg -38.9%, VACV mCherry inh 10µM*, VACV Venus inh inconclusive and AmpC detergent inconclusive.
Screening COc1cccc(C2C(C(=O)c3cc4cccc(OC)c4o3)=C(O)C(=O)N2c2cc(C)on2)c1OC (stereo not drawn) returned AmpC inh no detg 20µM*, VACV Venus inh -12.3% and AmpC detergent inconclusive.
Cc1cnc(NC(=O)COc2cccc3c2OC(C)(C)C3)s1 was read as AmpC inh no detg 13.1%, VACV mCherry inh 7.94µM*, VACV Venus inh 1.3% and AmpC detergent inconclusive.
CCCCCCCCCCCCC[N+](C)(C)Cc1ccccc1 was read as VACV mCherry inh 11.2µM* and VACV Venus inh 11.2µM*.
`O=C(c1cscn1)N1CCOc2ccc(CN3CCC(Oc4cccnc4)CC3)cc2C1` gave VACV mCherry inh -7.4% and VACV Venus inh -4.6%.
NNC(=O)/C(=N/Nc1ccccc1)S(=O)(=O)c1ccc(Cl)cc1 was read as AmpC inh no detg 39.8µM*, VACV mCherry inh inconclusive, VACV Venus inh -29.4% and AmpC detergent inconclusive.
`COc1cc(CN2CCC3(CCC(CNC(=O)c4ccco4)O3)CC2)cc(OC)c1` (stereo not drawn) gave VACV mCherry inh -14.2% and VACV Venus inh -13.9%.
For COc1cccc(/C=N/Nc2nc(Nc3ccccc3)nc(-n3nc(C)cc3C)n2)c1O the results were AmpC inh no detg -10.2%, VACV Venus inh inconclusive and AmpC detergent 0.9%.
Screening N[C@@H](Cc1c[nH]c2ccccc12)c1nnc(SCc2ccccc2F)o1 returned AmpC inh no detg 37.6% and AmpC detergent -3.0%.
Screening Cc1ccc(C(NC(=O)NC(C)c2ccccc2)C(Cl)(Cl)Cl)cc1F (stereo not drawn) returned AmpC inh no detg -8.8%, VACV mCherry inh 22.4µM*, VACV Venus inh inconclusive and AmpC detergent inconclusive.
For COc1ccccc1C(=O)N(Cc1cc2cc3c(cc2nc1N(C)C)OCO3)CC1CCCO1 (stereo not drawn) the results were VACV mCherry inh -7.8% and VACV Venus inh -2.5%.
Screening O=C1NC(=S)N(c2ccc(F)cc2)C(=O)/C1=C/c1ccco1 returned AmpC inh no detg 17.8µM* and AmpC detergent 50.1µM*.
For CC(=O)Nc1sc(/C(C#N)=C/c2ccc(Cl)c(Cl)c2)nc1-c1ccc(C)cc1 the results were AmpC inh no detg 4.47µM* and AmpC detergent -3.0%.
For CCCCCCSc1ccc(-c2nc3ccc(C)cn3c2NCc2ccccc2)cc1OC the results were AmpC inh no detg 1.3%, VACV mCherry inh inconclusive, VACV Venus inh -20.1% and AmpC detergent inconclusive.
Cc1nc([N+](=O)[O-])c(Br)n1CC(=O)c1ccc(Cl)cc1 was read as AmpC inh no detg 0.4%, VACV Venus inh inconclusive and AmpC detergent inconclusive.
For COc1cccc(/C=N/Nc2ncnc3scc(-c4ccccc4)c23)c1O the results were AmpC inh no detg 146.5%, VACV mCherry inh 2µM*, VACV Venus inh inconclusive and AmpC detergent -13.3%.
`Fc1ccc(Nc2ncnc3sc4c(c23)CCC4)cc1` gave AmpC inh no detg 0.316µM* and AmpC detergent 0.0%.
O=C(O)c1c2c(nc3ccc(S(=O)(=O)N4CCC(C(=O)NC5CCCC5)CC4)cc13)CCCCC2 was read as AmpC inh no detg 25.1µM*, VACV mCherry inh -14.9%, VACV Venus inh -13.3% and AmpC detergent -13.9%.
O=C(Nc1cc(Sc2ccccn2)cc([N+](=O)[O-])c1)c1cccc(Cl)c1 was read as AmpC inh no detg -40.6%, VACV mCherry inh inactive, VACV Venus inh inconclusive and AmpC detergent 5.1%.

Assay outcomes: PubChem, National Center for Advancing Translational Sciences (NCATS)
